Source: PubChem BioAssay AID588726 (The Scripps Research Institute Molecular Screening Center, 2011)
About 8,200 (2.3%) of roughly 360,000 compounds were called active. Rule as the data show it: active = inhibition above about 27%; inactive = the rest. Many of the other results were omitted from the sample, so actives are more common in it than they were.

What follows are compounds tested against Fructose-bisphosphate aldolase (Mycobacterium tuberculosis (strain ATCC 25618 / H37Rv)) (UniProt P9WQA3) (assay: Mtb FBA enzyme inhibitors, primary screen, biochemical, fluorescence, strain H37Rv (AID 588726;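 also: 0% = vehicle and 100% = reference inhibitor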)). Conditions: purified M. tuberculosis FBA, fluorescence read-out, at 1 µM, hits give high values.
Fructose-bisphosphate aldolase (Mycobacterium tuberculosis (strain ATCC 25618 / H37Rv)), sequence (P9WQA3 whole entry, looked up): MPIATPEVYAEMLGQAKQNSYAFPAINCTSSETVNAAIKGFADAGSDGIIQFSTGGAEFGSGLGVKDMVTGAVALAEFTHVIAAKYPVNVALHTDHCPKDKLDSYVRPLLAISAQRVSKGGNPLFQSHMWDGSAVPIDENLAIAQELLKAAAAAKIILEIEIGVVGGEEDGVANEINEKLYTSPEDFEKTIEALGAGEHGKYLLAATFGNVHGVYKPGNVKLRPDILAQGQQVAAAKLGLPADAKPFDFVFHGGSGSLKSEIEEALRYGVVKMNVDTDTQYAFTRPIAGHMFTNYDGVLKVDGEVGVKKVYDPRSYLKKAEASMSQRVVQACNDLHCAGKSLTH
With `COc1cccc(NC(=O)CN(C)C(C)C(=O)Nc2ccc(C#N)cc2)c1` (stereo not given) the inhibition was 1.24% (inactive).
`COc1ccc(C2NC(=O)c3ccccc3N2)cc1` (stereo not given) was tested, and the inhibition was 67% (active).
In the case of `CCCCn1c(O)c(N=NC(=O)Cn2c(C(F)(F)F)nc3ccccc32)c2ccccc21`, the inhibition is reported as 3.68% (inactive).
In the case of `Nc1nc2n(n1)C(c1ccco1)CC(c1ccc(Cl)c(Cl)c1)N2` (stereo not given), the inhibition is reported as 30.1% (active).
`CN(C)C(=O)c1cccn(Cc2cccc(C(F)(F)F)c2)c1=O` was tested, and the inhibition was 0.45% (inactive).
For `COC(=O)c1ccc(NC(=O)CSc2nncn2-c2cccnc2)cc1`, the inhibition was 0.47% (inactive).
For `O=C(CSc1nnc(-c2ccncc2)n1C1CCCCC1)Nc1ccccc1`, the inhibition was -1.22% (inactive).
In the case of `c1ccc(-c2cc(N3CCCCC3)c3ccccc3n2)cc1`, the inhibition is reported as 0.14% (inactive).
`O=C(Nc1nnc(C2CC2)s1)c1ccccn1` was tested, and the inhibition was 2.11% (inactive).
With `COc1ccccc1N1CCN(CC(=O)NCCc2ccc(S(N)(=O)=O)cc2)CC1` the inhibition was 0.12% (inactive).
`CCCCn1c(N)c(N(CCOC)C(=O)CSCC(=O)Nc2cccc(C)c2)c(=O)[nH]c1=O` was tested, and the inhibition was -1.91% (inactive).
With `CCOC(=O)C=Cc1ccc(C(=O)OCC)[nH]1` the inhibition was -4.99% (inactive).
In the case of `Cc1ccccc1C(=O)NCCN=C1NS(=O)(=O)c2ccccc21`, the inhibition is reported as 0.52% (inactive).
`Cc1cccc(C(=O)C(O)(c2ccccc2)C2CCCCC2=O)c1` (stereo not given) was tested, and the inhibition was 3.06% (inactive).
For `COc1ccc(S(=O)(=O)N(C)C[C@H]2Oc3c(NC(=O)Nc4ccc5c(c4)OCO5)cccc3C(=O)N([C@H](C)CO)C[C@@H]2C)cc1`, the inhibition was 112% (active).
In the case of `COc1cc2c(cc1OC)C(C(C)C)=NC(C)(C)C2`, the inhibition is reported as 140% (active).
`COc1ccc(-c2nc3cc(C)ccn3c2NC2CCCCC2)cc1SC1CCCCC1` was tested, and the inhibition was 27.2% (active).
`CC(C)NC(=S)Nc1cccc2cnccc12` was tested, and the inhibition was -1.91% (inactive).
In the case of `O=C(O)c1ccccc1-c1cccc2nncn12`, the inhibition is reported as 4.68% (inactive).
With `COc1ccc(CCNC(=O)c2cc3sccc3n2C)cc1OC` the inhibition was 6.99% (inactive).
`COc1ccc(CNC(=O)c2ccc(NS(=O)(=O)c3ccc4[nH]c(=O)[nH]c4c3)cc2)cc1OC` was tested, and the inhibition was -1.09% (inactive).
`CCOC(=O)c1cnc2sccn2c1=O` was tested, and the inhibition was 20.1% (inactive).
In the case of `COc1cccc(NC(=O)CC(c2ccc(OC(C)C)cc2)c2ccccc2OC)c1` (stereo not given), the inhibition is reported as 1.51% (inactive).
`CN(C)Cc1c(O)ccc2occ(C(O)c3ccccc3)c12` (stereo not given) was tested, and the inhibition was 6.31% (inactive).
For `COc1ccc(CN(C)C(=O)c2cc(-c3ccc(C)cc3C)nc3ccccc23)c(OC)c1OC`, the inhibition was -0.53% (inactive).
`CCOC(=O)Cn1c(=O)n(Cc2ccc(OC)cc2)c(=O)c2cccnc21` was tested, and the inhibition was 99.3% (active).
In the case of `OCC[C@H]1C[C@@H](O)[C@H](O)[C@]2(OCCCc3ccccc32)O1`, the inhibition is reported as 2.25% (inactive).
In the case of `O=c1cc(CN2CCCCCCC2)c2c(ccc3ccccc32)o1`, the inhibition is reported as 17% (inactive).
In the case of `CCOc1ccc(-c2noc(CCC(=O)NC3CCCC3)n2)cc1OC`, the inhibition is reported as 1.23% (inactive).
For `N/C(=N\S(=O)(=O)c1ccc(Cl)cc1)N1CCOCC1`, the inhibition was -1.72% (inactive).
With `CCOC(=O)N1CCC(NC(=O)Cc2cn(C)c3ccccc23)CC1` the inhibition was 11% (inactive).
In the case of `COC(=O)C(NS(=O)(=O)c1ccc(F)cc1)c1ccccc1` (stereo not given), the inhibition is reported as 1.52% (inactive).
In the case of `C=CCOc1cccc(C2NC(=O)c3ccccc3O2)c1` (stereo not given), the inhibition is reported as 5.49% (inactive).
In the case of `COc1ccc(-n2c(C)cc(C(=O)CN3C(=O)NC4(CCc5ccccc54)C3=O)c2C)cc1` (stereo not given), the inhibition is reported as 1% (inactive).
With `CCOc1ccccc1N(CC(=O)NC1CCCCC1)C(=O)CCCC(=O)Nc1ccccn1` the inhibition was -0.58% (inactive).
With `NS(=O)(=O)c1ccc2nc(NC(=O)C3=COCCO3)sc2c1` the inhibition was 1.72% (inactive).
In the case of `O=C(CN(C(=O)CNC(=O)c1cccs1)c1cccc(F)c1)NC1CCCCC1`, the inhibition is reported as -0.45% (inactive).
With `COc1ccc(CC(NC(C)=O)C(=O)N2CCN(C(=O)Nc3cccc(Cl)c3)CC2)cc1OC` (stereo not given) the inhibition was 1.24% (inactive).
In the case of `CC(=O)N1CCSc2ccc(S(=O)(=O)N3CCC(C)CC3)cc21`, the inhibition is reported as 3.62% (inactive).
With `Cc1ccc(NC2(C#N)C(=O)Nc3ccccc32)cc1` (stereo not given) the inhibition was -3.14% (inactive).
With `Fc1ccc(/C=N/n2c(COc3ccccc3)n[nH]c2=S)cc1` the inhibition was 2.47% (inactive).
For `CN(C(=O)CSc1nnc(N)s1)c1c(N)n(Cc2ccccc2)c(=O)[nH]c1=O`, the inhibition was 1.14% (inactive).
In the case of `COc1cc(C(=O)OC2CCOC2=O)c([N+](=O)[O-])cc1OC` (stereo not given), the inhibition is reported as 1.88% (inactive).
For `CCN(CC(=O)Nc1c(F)cccc1F)C(=O)c1ccc(-c2ccc(C(C)=O)cc2)o1`, the inhibition was 142% (active).
For `CCOC1CS(=O)(=O)CC1OCC` (stereo not given), the inhibition was -0.21% (inactive).
With `COC(=O)C1=CN(C)C=C(C(=O)OC)C1c1ccc(Cl)cc1Cl` the inhibition was 12.4% (inactive).
With `COc1ccc(C(=O)N2CCCN(C)CC2)c(OC)c1` the inhibition was 1.38% (inactive).
`CNc1nc(-c2ccccc2)cc(-c2ccccc2)n1` was tested, and the inhibition was 29.2% (active).
For `COc1ccc2c(CC(=O)OCC(=O)NC(N)=O)coc2c1`, the inhibition was 2.04% (inactive).
For `COc1ccc(C2CC(c3cccs3)=NN2C(=O)CSc2nnc(N)s2)cc1OC` (stereo not given), the inhibition was 3.05% (inactive).
`Cc1cccc(NC(=O)c2ccc(S(=O)(=O)N(C)CC3CCCO3)cc2)c1C` (stereo not given) was tested, and the inhibition was -3.44% (inactive).
With `CSc1ncccc1C(=O)OCc1ccc(Br)cc1` the inhibition was 2.13% (inactive).
In the case of `COc1ccc(C2CC(c3cccs3)=NN2C(=O)COC(=O)c2cc3ccccc3cc2O)cc1OC` (stereo not given), the inhibition is reported as -0.95% (inactive).
`COCCCNC(=S)NCCNc1nc2cc(C)c(C)cc2cc1C#N` was tested, and the inhibition was 27.3% (active).
With `Cc1ccc(S(=O)(=O)N2CCN(C(=O)COC(=O)c3c(C)cc(C)cc3C)CC2)c(C)c1` the inhibition was -1.2% (inactive).
With `COc1ccc(NC(=O)CN(C)C(=O)c2cc(C)oc2C)cc1` the inhibition was 0.68% (inactive).
With `O=C(CC(n1cncn1)C(Cl)(Cl)Cl)c1ccc([N+](=O)[O-])cc1` (stereo not given) the inhibition was 5.32% (inactive).
`O=C(NCc1ccco1)c1ccc([N+](=O)[O-])cc1Cl` was tested, and the inhibition was 3.22% (inactive).
With `COC(=O)N1CN(C(=O)OC)CN(C(=O)OC)C1` the inhibition was 0.37% (inactive).
`Cc1ccc2[nH]c(=O)c(-c3nc4c(C)cccn4c3NCc3ccco3)cc2c1` was tested, and the inhibition was 4.83% (inactive).
In the case of `CC(=O)N1N=C(c2ccncc2)OC1(Cc1ccccc1)Cc1ccccc1`, the inhibition is reported as 46.8% (active).
With `COc1ccc(NC(=O)N2CCC(Cc3ccccc3)CC2)cc1` the inhibition was 53.4% (active).
For `O=C(O)C(=Cc1ccccc1[N+](=O)[O-])c1ccccc1`, the inhibition was 3.82% (inactive).
For `Cc1ccccc1-c1csc(C(O)c2cccc(Cl)c2)n1` (stereo not given), the inhibition was -4.41% (inactive).
With `COc1ccc(N2CCN(C(=O)COc3ccc4c(C)cc(=O)oc4c3)CC2)cc1` the inhibition was 14.8% (inactive).
In the case of `CCCCc1cc(=O)oc2cc(C)cc(OCc3nn[nH]n3)c12`, the inhibition is reported as 183% (active).
For `O=C1C2C3C=CC(C3)C2C(=O)N1c1ccc(S(=O)(=O)Nc2nccs2)cc1` (stereo not given), the inhibition was -2.35% (inactive).
In the case of `CCN(C(=O)CSc1cccc[n+]1[O-])c1ccccc1`, the inhibition is reported as 0.35% (inactive).
For `Cc1ccc(S(=O)(=O)N2CCN(C(=O)c3ccc(-n4cncn4)c([N+](=O)[O-])c3)CC2)cc1`, the inhibition was -0.25% (inactive).
For `CCc1nnc(NC(=O)CSc2nc3ccccc3c(=O)n2CCCOC)s1`, the inhibition was -4.95% (inactive).
For `O=c1cc(-c2ccccc2)[nH]c2cc(F)ccc12`, the inhibition was 5.51% (inactive).
`COC(=O)c1sc(N2CCN(Cc3ccccc3)CC2)nc1N` was tested, and the inhibition was 1.57% (inactive).
For `Cc1ccc2nc(-c3ccco3)c(Cc3cccc(Cl)c3)n2c1`, the inhibition was 30.3% (active).
In the case of `CCc1nn(CC(=O)N2CCN(CC)CC2)c(=O)c2cccn12`, the inhibition is reported as 2.42% (inactive).
With `CC/C(=N/Nc1ccccc1)c1cnnc(SC)n1` the inhibition was 0.39% (inactive).
With `S=c1[nH]cc(-c2ccc(Cl)cc2)n1-c1ccccc1` the inhibition was -0.17% (inactive).
`Cc1ccc(S(=O)(=O)N2C[C@]3(O)C[C@@H]4C(=O)N(c5ccccc5)C(=O)[C@@H]4C[C@]3(OC(=O)NC3CC3)C2)cc1` was tested, and the inhibition was 0.49% (inactive).
With `COC(=O)c1cc(CNC(=O)CC(C)c2ccccc2)ccc1OC` (stereo not given) the inhibition was -0.38% (inactive).
With `CC12CN3CCN(CC(C3)/C1=N\NC(=O)c1ccccc1N)C2` the inhibition was 1.1% (inactive).
In the case of `COc1ccc(-c2nc(CS(=O)CC(=O)NCc3ccccn3)c(C)o2)cc1` (stereo not given), the inhibition is reported as 4.79% (inactive).
In the case of `COc1ccc(NC(=O)CN(C)C(=O)c2cc(-c3ccc(C)o3)nc3ccccc23)cc1`, the inhibition is reported as 71.2% (active).
For `N#CCc1ccc(NC(=O)c2ccccc2C(=O)Nc2ccc(CC#N)cc2)cc1`, the inhibition was 1.02% (inactive).
For `COc1ccc(C)cc1NC(=O)c1[nH]c(C)c(C(C)=O)c1C`, the inhibition was 0.08% (inactive).
With `Brc1cnc(N2CCCC2)nc1N1CCCCC1` the inhibition was 4.23% (inactive).
`COc1ccc(-c2csc3nc(-c4ccccc4F)oc(=O)c23)cc1OC` was tested, and the inhibition was 2.27% (inactive).
In the case of `CCCCNC(=O)CCNC(=O)c1ccc(C(C)(C)C)cc1`, the inhibition is reported as -0.2% (inactive).
With `O=C(NNC(=O)c1cc(-c2ccccc2Cl)nc2ccccc12)c1csc(N2CCOCC2)n1` the inhibition was 1.04% (inactive).
For `Cc1cc(C)cc(NC(=O)CSc2ccccc2)c1`, the inhibition was 70.8% (active).
`O=C(Cc1ccccc1Cl)N1CCN(c2ccccn2)CC1` was tested, and the inhibition was 10.2% (inactive).
For `CC(=O)c1cccc(NC(=O)COc2ccc(S(=O)(=O)N3CCOCC3)cc2)c1`, the inhibition was -1.21% (inactive).
